An excerpt weighted towards active compounds, which were near 31% of everything screened.
CYP2C19 activ – cytochrome P450 2C19 (human) activation. P33261. recombinant CYP2C19, luciferin-H EGE luminescence; stronger effect = higher value; 0 = fully inhibited enzyme, 1 = untreated enzyme. activation factor at 5 µM. 96,000 tested, under 10 active. AID 1025;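 active = activation factor of at least 2 at 5 µM in the primary screen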
Target sequence (P33261 whole entry, looked up): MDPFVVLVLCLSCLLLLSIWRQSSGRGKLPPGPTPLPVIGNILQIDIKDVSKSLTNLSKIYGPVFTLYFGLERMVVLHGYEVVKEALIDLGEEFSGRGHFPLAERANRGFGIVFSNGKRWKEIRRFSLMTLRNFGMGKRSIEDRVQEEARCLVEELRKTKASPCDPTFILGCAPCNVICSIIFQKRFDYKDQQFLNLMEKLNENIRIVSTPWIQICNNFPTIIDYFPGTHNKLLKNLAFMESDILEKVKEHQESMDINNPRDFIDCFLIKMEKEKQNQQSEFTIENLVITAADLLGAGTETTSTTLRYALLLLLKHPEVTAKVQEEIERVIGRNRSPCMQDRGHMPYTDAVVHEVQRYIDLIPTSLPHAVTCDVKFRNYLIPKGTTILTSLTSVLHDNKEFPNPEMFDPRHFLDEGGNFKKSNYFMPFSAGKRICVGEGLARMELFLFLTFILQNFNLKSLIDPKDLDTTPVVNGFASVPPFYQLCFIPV
CYP2C19 inhib – inhibitors of human CYP2C19 | inhibition, % at 5 µM | actives 21% (n = 96,000) | P33261 | AID 778 | CYP2C19 Supersomes, luciferin-H EGE luminescence, 30 min;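 active = CYP2C19 inhibition above a set limit at 5 µM in the primary screen, cut at about 50% in these data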
CYP2C9 inh – human CYP2C9 inhibition; P11712; CYP2C9 Supersomes, luciferin-H conversion, luminescence; inhibition, % at 5 µM; actives 20% (n = 96,000);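 active = blocking of liver enzyme CYP2C9 beyond about 50% at 5 µM, limit read from the data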
CYP2C9 activ – increases human cytochrome P450 2C9 activity; recombinant CYP2C9, luciferin-H conversion, luminescence; stronger effect = higher value; factor 1 = untreated enzyme, 0 = blocked; activation factor at 5 µM; actives 1.4% (n = 96,000); AID 1024;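 active = activation factor of 2 or more for CYP2C9 at a 5 µM dose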
Each line names hits and unclear results; the compound was inactive in the other large screens.

COC(=O)C(O)(CC(=O)Nc1cccc(SC)c1)C(F)(F)F (stereo unspecified)	none
NC(=O)CSc1nnc(COc2ccccc2)n1C1CCCCC1	CYP2C19 inhib 80, CYP2C9 inh 56
CCC1CC2CC(NC(C)=O)C1C2 (stereo unspecified)	none
CCc1nnc(NC(=O)OCc2ccccc2)s1	none
Cc1cc(SCc2cc(=O)[nH]c3ccccc23)nc2ccccc12	none
Cc1ccc(O)c(CNc2ccccn2)c1	CYP2C19 inhib 67
Cc1cc(C(=O)Nc2ccc3c(c2)OCO3)cs1	CYP2C19 inhib 70.0
Cc1ccc(/C=C(/C#N)c2nc(CCN3C(=O)c4ccccc4C3=O)cs2)cc1	CYP2C19 inhib 52.9, CYP2C9 inh 51.4
Cc1cccc(NC(=O)CN2CCN(CC(=O)Nc3cccc(C)c3)CC2)c1	none
CCOc1cc(S(=O)(=O)Nc2ccccc2CC)ccc1Cl	CYP2C19 inhib 81.7
O=CNC(Cc1ccccc1)C(=O)O (stereo unspecified)	none
Cc1cc(C)cc(N(CC(=O)NC2CC3CCC2C3)S(C)(=O)=O)c1 (stereo unspecified)	none
CC(=O)Nc1ccc(S(=O)(=O)n2nc(-c3ccc(C)cc3)nc2N)cc1	CYP2C19 inhib 50
Nc1cc(=O)nc(SCC(=O)Nc2cccc3ccccc23)n1CCc1ccccc1	none
CCOc1cc(CNCc2ccncc2)cc(Br)c1OCc1ccccc1F	CYP2C19 inhib 85.1, CYP2C9 inh 91.1
C=CCn1c(SCC(=O)Nc2sccc2C#N)nc2sc(C)c(C)c2c1=O	none
CO/N=C/c1cc([N+](=O)[O-])ccc1Sc1ccc(C)cc1	CYP2C19 inhib 65, CYP2C9 inh 64
O=C(CCc1ccccc1O)N/N=C/c1ccc(Sc2cccc3cccnc23)o1	CYP2C9 inh 98.8
CCOC(=O)[C@@H]1CCNC[C@@H]1c1ccccc1	none
COc1ccc(-n2c(C)c(C(C)=O)c(C(C)=O)c2C)cc1OC	CYP2C19 inhib 68
CC(C)CN(C(=O)c1nn(C)c(=O)c2ccccc12)c1nc2ccccc2s1	CYP2C19 inhib 53.2, CYP2C9 inh 77.4
O=C(Nc1nc(-c2ccccc2)cs1)C1c2ccccc2Oc2ccccc21	CYP2C9 inh 72
CCOC(=O)c1cc2sccc2n1CC(=O)OC(C)C	CYP2C19 inhib 97, CYP2C9 inh 88
Cc1ccc(NC(=O)CN2CCC(NC(=O)Cc3ccccc3)CC2)cc1C	none
COCCN1Cc2c(sc(C)c2C)N(C(=O)c2ccccc2)C1	none
CCOC(=O)c1[nH]c2ccc(OC)cc2c1NC(=O)CN1CCSCC1	CYP2C19 inhib 76, CYP2C9 inh 59
COc1ccc(CNC(=O)COC(=O)c2ccc3c(c2)OCCO3)cc1	none
CC(=O)NCC1=C(NC(C)=O)C2CC1C(C)(C)C2C (stereo unspecified)	none
O=C(CN1CCC(c2nc3ccccc3s2)CC1)NCc1cccs1	none
COc1cc(CNCCSc2nnnn2C)cc(Br)c1OCc1ccc(F)cc1	CYP2C19 inhib 76.1
COc1cccc(-c2cc(C(=O)Nc3cccc(O)c3)no2)c1	CYP2C9 activ 2.3
Cc1ccccc1Nc1nc(N)nc(CSc2nc3ccccc3c(=O)n2CCCO)n1	CYP2C19 inhib 90, CYP2C9 inh 99
CCOc1ccc(OCC)c(NC(=O)CN2CCN(C(=O)c3ccco3)CC2)c1	none
O=C(CN1CCOCC1)Nc1ncc(Cc2cccc3ccccc23)s1	none
CS(=O)(=O)N1CCCC(C(=O)NCc2ccco2)C1 (stereo unspecified)	none
Cc1ccc(S(=O)(=O)Nc2ccc(Br)cc2/C=N/n2cnnc2)cc1	CYP2C19 inhib 54, CYP2C9 inh 62
COc1ccc(C(=O)N(CC(=O)NC(C)(C)C)c2ccc3c(c2)OCCO3)cc1OC	none
CCN(CC)CCNS(=O)(=O)c1ccc(OC)c(Br)c1	none
CCCCCn1c(CCC(=O)Oc2ccccc2OC)nc2c1c(=O)[nH]c(=O)n2CCCC	none
Cn1c(=O)cc(SCC(=O)Nc2ccc3c(c2)OCO3)c2ccccc21	none
O=C(CSc1ncnc2c1oc1ccccc12)NC1CCCCC1	CYP2C19 inhib 72.5, CYP2C9 inh 72.4
COc1ccc(S(=O)(=O)NCC(c2cccnc2)N2CCN(c3ccccc3OC)CC2)cc1C (stereo unspecified)	CYP2C19 inhib 74
CCN(CC(=O)NCCc1ccc(S(N)(=O)=O)cc1)Cc1nc2ccccc2c(=O)[nH]1	CYP2C9 inh 65.9
CCCOc1ccc(Br)cc1/C=N/O	none
CCn1c(SCC(=O)Nc2cccc(NC(=O)c3ccco3)c2)nnc1-c1cccs1	CYP2C19 inhib 56, CYP2C9 inh 65
O=C(CSc1ccc2nnc(-c3ccncc3)n2n1)N1CCc2ccccc21	CYP2C9 inh 50
CCc1cccc(C)c1NC(=O)C(c1ccccc1)N1CCC1=O (stereo unspecified)	none
COc1ccc(CCn2c(-c3ccco3)nc3nc4ccccc4nc32)cc1	CYP2C19 inhib 83, CYP2C9 inh 82
Cc1ccccc1NCc1ccccc1O	CYP2C19 inhib 59
CC1CCc2c(sc(NC(=O)CSc3ncnc4c3cnn4-c3ccccc3Cl)c2C#N)C1 (stereo unspecified)	CYP2C9 inh 72
CCOC(=O)c1sc(NC(=O)c2cccs2)cc1C	CYP2C9 inh 65
COc1ccc(C2CC(c3ccc(Br)cc3)Nc3nc(N)nn32)cc1 (stereo unspecified)	CYP2C9 inh 51
C/C(=N\NC(=O)c1ccccc1O)C1C(=O)c2ccccc2C1=O	CYP2C9 inh 90
COCCNC(=O)c1onc(CSc2ccc(C)c(C)c2)c1C(=O)O	none
O=c1[nH]c(CN2CCN(c3ccccc3O)CC2)nc2ccccc12	none
C=CCOc1nc2c(c(=O)n(C)c(=O)n2C)n1Cc1ccccc1Cl	none
O=C(CCCn1c(=S)[nH]c2ccc(Br)cc2c1=O)N1CCN(c2ccccn2)CC1	CYP2C19 inhib 70, CYP2C9 inh 55
CC(c1nnc(SCC(=O)N2CC(=O)Nc3ccccc32)n1Cc1ccccc1)N(C)C (stereo unspecified)	none
CCOC(=O)c1cnc2ccc(C)cc2c1Sc1ccccc1C(=O)OC	none
CC(=O)Nc1ccc(S(=O)(=O)N2C3CCCC2CC(NC(=O)C2CCCCC2)C3)cc1 (stereo unspecified)	none
CC1=NCCN1S(=O)(=O)c1cc(Cl)ccc1Cl	CYP2C19 inhib 51, CYP2C9 activ 2.8
CC1=C(C(=O)Nc2ccccc2)C(c2cccs2)n2nnnc2N1 (stereo unspecified)	none
C/C(=N\NC(=O)c1ccccc1O)c1c(O)cc(C)oc1=O	CYP2C9 inh 62
Cc1cc(Br)cc(C)c1OCCCCN(C)C	none
O=S(=O)(Nc1cc(Cl)ccc1N1CCCCC1)c1cccs1	CYP2C19 inhib 82, CYP2C9 inh 53
O=C(O)c1cccn2c(=O)c3ccccc3nc12	none
COc1ccc(NCC(=O)Nc2ccc(C#N)cc2)cc1Cl	CYP2C19 inhib 69, CYP2C9 inh 69
CCOC(=O)c1c(C)c(C(=O)NCc2ccccn2)c(C)n1CC	none
COC(=O)CSc1nnc(CNc2ccc(Cl)cc2)n1-c1ccccc1	CYP2C19 inhib 53.8
Cc1csc(NC(=O)CSc2nnc(-c3cccs3)n2C)n1	CYP2C19 inhib 52
COC(=O)c1sc2cnccc2c1N	none
